# Assay results from PubChem BioAssay (EPA / NIEHS).
# More than one record can exist for a structure, and the calls need not agree. The source made the active and inactive calls. The calls were made as follows: active = hit-call score of the fitted dose curve at least 0.9, where 1 is the maximum; inactive = score below 0.9.
# Read-out: Interleukin 17A (IL17A), IL17A (gene 3605)
# Assay: BSK_BT_xIL17A: BioMAP Diversity Plus: BT Assay for Interleukin 17A (IL17A) Biomarker Activity (AID 2284229)
# Conditions: primary human B cells with PBMC
# Method in brief: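 B cells co-cultured with PBMC were exposed to test chemicals, and secreted IL-17A was quantified 24 h after dosing by Luminex xMAP bead immunoassay. Activity was fitted in the gain direction against DMSO as baseline.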
SMILES,outcome,AC50
Cc1c([N+](=O)[O-])c(C)c([N+](=O)[O-])c(C(C)(C)C)c1[N+](=O)[O-],inactive,–
CCC(C)(C#N)N=NC(C)(C#N)CC (stereo not drawn),inactive,–
O=S(=O)(c1ccc(Cl)cc1)c1cc(Cl)c(Cl)cc1Cl,inactive,–
Oc1cccc(-c2ccccc2)c1,inactive,–
Nc1ccc(N)cc1,inactive,–
Cc1ccccc1OP(=O)(Oc1ccccc1)Oc1ccccc1,inactive,–
CCOC(=O)C(SP(=S)(OC)OC)c1ccccc1 (stereo not drawn),inactive,–
c1ccc(-c2cccc(-c3ccccc3)c2)cc1,inactive,–
CCOP(=O)(OCC)OC(=CCl)c1ccc(Cl)cc1Cl,inactive,–
CCOC(=O)CC(=O)CCl,–,10.5 µM (active)
OC(Cc1ccccc1Cl)(Cn1cncn1)C1(Cl)CC1 (stereo not drawn),inactive,–
OC(Cc1ccccc1Cl)(Cn1[nH]cnc1=S)C1(Cl)CC1 (stereo not drawn),inactive,–
Cc1cc(Cl)ccc1OC(C)C(=O)O (stereo not drawn),inactive,–
Cc1cccc(OP(=O)(Oc2cccc(C)c2)Oc2cccc(C)c2)c1,inactive,–
Cc1ccc2nc3sc(=O)sc3nc2c1,inactive,–
C[C@]12CC[C@@H](O)C[C@@H]1CC[C@@H]1[C@@H]2CC[C@]2(C)C(=O)CC[C@@H]12,inactive,–
CC(C)(COCC1CO1)COCC1CO1 (stereo not drawn),inactive,–
Cc1ccccc1OP(=O)(Oc1ccccc1C)Oc1ccccc1C,–,24.7 µM (active)
Oc1c(Br)cc(Br)cc1Br,inactive,–
N#CCCC(Br)(C#N)CBr (stereo not drawn),–,7.96 µM (active)
CC(C)N(C(=O)CCl)c1ccccc1,–,5.91 µM (active)
CC1(C)[C@H](C(=O)O[C@H](C#N)c2cccc(Oc3ccccc3)c2)[C@@H]1/C=C(\Cl)C(F)(F)F,inactive,17.1 µM (active)
